A selection: hits, their analogues and other compounds. The true share with any hit is near 6%.
D3 ag: D3 dopamine receptor (human) agonism; D3R DiscoveRx beta-arrestin cells, luminescence, 90 min; max activation, %; hit rate 0.58% among 410,000; AID 652048; in the data active means max activation above about 30%; further: 0% is about no effect
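Agonist-mode cell screen: cells plated at 1500/well and incubated overnight at 37 °C, then exposed to library compounds for 90 min at 37 °C. Detection reagent was added for 30–60 min at room temperature, and luminescence was read.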
D1 antagonist: antagonists of human D1 dopamine receptor; P21728; hit rate 3.2% among 360,000; activity change, negative = inhibition, % at 10 µM; HEK293 TREx D1 cells, calcium flux, dopamine EC80; hits give low values; in the data active means activity change below about -30%; further: on the % scale 0 is the no-effect control and ±100 the full control effect
Target sequence (P21728 whole entry, looked up): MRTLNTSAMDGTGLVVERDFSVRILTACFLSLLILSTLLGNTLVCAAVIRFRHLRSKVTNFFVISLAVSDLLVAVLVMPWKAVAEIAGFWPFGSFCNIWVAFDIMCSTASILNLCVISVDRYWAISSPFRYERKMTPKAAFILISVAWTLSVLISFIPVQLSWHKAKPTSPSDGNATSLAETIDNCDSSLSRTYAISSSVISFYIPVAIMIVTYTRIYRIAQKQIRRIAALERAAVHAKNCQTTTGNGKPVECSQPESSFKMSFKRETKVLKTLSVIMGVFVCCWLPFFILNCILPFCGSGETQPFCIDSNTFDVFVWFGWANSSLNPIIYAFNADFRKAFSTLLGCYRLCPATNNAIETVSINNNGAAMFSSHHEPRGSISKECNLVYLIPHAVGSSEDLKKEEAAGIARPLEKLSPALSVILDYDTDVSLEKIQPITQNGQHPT
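Tetracycline-induced HEK293 T-REx cells with force-coupled D1 receptor were loaded with a no-wash calcium dye. Compound was added after a 10 s baseline and read kinetically for 180 s; EC80 dopamine was then added and calcium flux followed another 180 s.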
D1 PAM: enhances dopamine response at the human D1 receptor | P21728 | HEK293 TREx D1 cells, calcium flux, dopamine EC20 potentiation | potentiation, % at 10 µM | hit rate 0.036% among 360,000 | AID 504651; in the data active means potentiation above about 30%; further: 0% is about no effect
D3 antag: blocks the human D3 dopamine receptor; D3R cells, DiscoveRx beta-arrestin luminescence, antagonist mode; hits give low values; max response, negative = inhibition, %; hit rate 2.5% among 360,000; in the data active means max response below about -50%; inconclusive means no clear call, values can overlap the other calls; further: on the % scale 0 is the no-effect control and ±100 the full control effect
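Cells plated overnight at 1500 cells/well, then exposed to library compounds with dopamine controls for 90 minutes at 37 degrees C. DiscoveRx reagent added for 30–60 minutes at room temperature; luminescence read, quantitative HTS format.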
D1 agonist: human D1 receptor agonism. P21728. HEK293 T-REx D1 cells, calcium flux, agonist mode. activation, % at 2 µM. hit rate 1% among 360,000. AID 504660; in the data active means activation above about 30%; further: 0% is about no effect
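Inducible HEK293 T-REx D1 cells, force-coupled to calcium signalling, were plated at 4000 cells/well with tetracycline and held overnight at 30 C. After no-wash calcium dye loading, compound-evoked calcium rise over 180 s flagged agonists.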
* marks the source's active call; other numbers are inactive results; ? = inconclusive; / = no result given.

SMILES	D3 ag	D1 antagonist	D1 PAM	D3 antag	D1 agonist
CCN(Cc1cccs1)C(=O)c1cccc(S(=O)(=O)N2CCN(C)CC2)c1	-17	6	-3	-5	0
Cn1cnnc1SCC(=O)Nc1ccccc1	10	4	-1	22	2
CCOC(=O)C1CCCN(Cc2cc(Br)c(OC)cc2OC)C1 (stereo not drawn)	-33	0	-4	?	1
Cc1cc2c(c(=O)n1Cc1ccccc1)C1O[C@](CCCCN3C(=O)c4ccccc4C3=O)(Cc3cc(C#N)ccc31)O2	/	-9	3	/	0
O=C(CC(c1cccs1)N1Cc2ccccc2C1=O)Nc1ccc(F)c(Cl)c1 (stereo not drawn)	-11	-16	-3	/	9
S=C(NCc1cccnc1)Nc1cc(Cl)cc(Cl)c1	-6	-7	-4	-16	16
O=C(CSc1ccc(Cl)cc1)NC1CCCC1	0	-3	2	11	1
O=C(NCC(c1ccco1)N1CCc2ccccc2C1)c1ccccc1 (stereo not drawn)	-34	-4	2	-53*	3
CCOC(=O)CN(Cc1ccccc1)C(C(=O)NC1CCCCC1)c1ccc(C)cc1 (stereo not drawn)	-16	8	-1	/	8
COC(=O)c1cccc(Nc2c(-c3ccc(SC)cc3)nc3nc[nH]n23)c1	-11	9	-2	/	2
CN(C)CCCNC(=S)NCC(c1ccc(Cl)cc1Cl)c1c[nH]c2ccccc12 (stereo not drawn)	-11	-40*	-4	-23	61*
Cc1cc(/C=C2/C(=N)N3C(=NC2=O)SN=C3S(C)(=O)=O)c(C)n1-c1ccccc1F	-5	-21	-9	-20	4
O=C(C1=C[C@H](C2CC2)C[C@H](OCCCCO)O1)N1CCN(Cc2ccc3c(c2)OCO3)CC1	-33	-4	-5	-28	-4
Cc1ccccc1CNC(=O)c1ccc(Cl)c([N+](=O)[O-])c1	7	-61*	-3	-7	12
c1ccc(COc2ccccc2CNc2nn[nH]n2)cc1	-8	-75*	9	15	0
CC(=O)c1ccc(S(=O)(=O)NCCCC(=O)N(C)Cc2ccc3c(c2)OCO3)cc1	-8	-57*	-9	1	7
O=C(NCCCN1CCN(c2ccccc2F)CC1)c1cc2c(s1)-c1ccccc1OC2	1	-46*	-7	/	5
O=C(Nc1ccccc1C(F)(F)F)NC1(C(=O)N2CCOCC2)CCCCC1	27	/	/	19	/
CN(C)S(=O)(=O)c1cc(NC(=O)COC(=O)CCSc2ccc(Cl)cc2)ccc1Cl	2	-43*	-1	29	28
Cc1ccc2c(cnn2C(=O)CCC(=O)NCc2cccc(Cl)c2)c1	-7	-20	-2	-22	4
O=[N+]([O-])c1ccc(-c2nc(C(Cl)Cl)c3ccccc3n2)cc1	-13	-6	0	-59*	0
Cc1ccc(O)c(NC(=O)c2ccc(Br)c(S(=O)(=O)N3CCCCC3)c2)c1	-9	-58*	-2	/	14
Cc1ccccc1NC(=O)CSCn1nnc2c(=O)[nH]c(Cc3ccc(F)cc3)nc21	2	2	3	/	0
Cc1cccc(NC(=S)NNC(=O)c2nn(C)cc2Cl)c1	-4	3	-2	-99*	1
CCOC(=O)N1CCN(S(=O)(=O)c2ccc(Br)s2)CC1	2	-5	-2	0	3
SMILES	D3 ag	D1 antagonist	D1 PAM	D3 antag	D1 agonist
CSCc1ccc(C(=O)NCCSc2ccc(Br)cc2)cc1	-7	-37*	-12	-18	5
COc1ccc(OC)c(S(=O)(=O)NCC(c2cccs2)N2CCc3ccccc3C2)c1 (stereo not drawn)	-15	16	1	-27	2
CCCn1c(=N)c(C(=O)NCc2cccnc2)cc2c(=O)n3cc(C)ccc3nc21	0	-6	-1	/	7
Cc1ccc(-c2csc3nc(CN(C)Cc4ccccc4)[nH]c(=O)c23)cc1	-7	-36*	-12	3	7
CCc1ccc(-c2cc(C)no2)cc1S(=O)(=O)NCCN1CCC(C)CC1	-17	-13	-2	-9	6
Cc1ccc(C2C(C#N)=C(N)SC(N)=C2C#N)c(C)c1	4	-22	-4	?	51*
CC(C)(C)NC(=O)CSC(=Nc1cccc(F)c1)NC#N	-11	-40*	-16	-9	2
Cc1cccc(Nc2nc3ccccc3s2)c1C	-6	-2	5	-16	30*
COc1cc(NC(=O)C(C)Oc2ccccc2)c(OC)cc1NC(=O)c1ccccc1 (stereo not drawn)	36*	-27	-1	11	7
O=C(CNC(=O)C1COc2ccccc2O1)N/N=C\c1ccc(Cl)cc1 (stereo not drawn)	3	-36*	-9	-2	-1

Screens deposited in PubChem by National Center for Advancing Translational Sciences (NCATS).
